# NPC1 prom act – activators of NPC1 promoter; Huh7 NPC1 promoter luciferase reporter, 24 h; Potency, µM (titrated, usually from 9.22 µM), for the others: at the top dose activation, usual class: activators; 320,000 compounds, 2.4% hits; also: % of control where 0% means no effect; nearly all actives have a fitted effect of over 60% in size
#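 Cells: Huh7 expressing luciferase under the NPC1 promoter, 1500/well. Seeded 2 h, compound added, incubated 24 h at 37 °C. Luciferase reagent, 10 min ambient, then luminescence.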
# FLuc modulator – inhibits or activates purified firefly luciferase, miR-21 counter-screen | P08659 | AID 588342 | purified FLuc, Km substrates, luminescence inhibition | 360,000 compounds, 6.9% hits | Potency, µM (titrated, usually from 57.5 µM), without a hit: at the highest dose activity change, negative = inhibition, actives largely listed as inhibitors;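 also: plate controls were vehicle for no effect and reference inhibitor for full effect; nearly all actives have a fitted effect of over 55% in size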
#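 Purified P. pyralis luciferase, 10 nM final, with Km-level 10 uM D-luciferin and 10 uM ATP in 50 mM Tris acetate pH 7.5, 10 mM Mg acetate, 0.01% Tween-20, 0.05% BSA; 6-point qHTS titration about 60 µM downward; luminescence read.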
# SMN2 splice up – increases expression of the SMN2 splice variant; HEK293 SMN2-luciferase splicing reporter, luminescence, 30-36 h; Potency, µM (doses to about 46.1 µM), without a hit: at the highest dose activity change, positive = activation, most hits filed as activators; 210,000 compounds, 2.8% hits; AID 1458; also: % of control where 0% means no effect; nearly all actives have a fitted effect of over 55% in size
#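 HEK293 cells carry an SMN2 […]–luciferase reporter in which exon 7 inclusion puts luciferase in frame. Cells were plated 10-12 h before compound addition, then incubated 30-36 h at 37C. ONE-Glo luminescence was read; sodium butyrate at 4.5 mM final served as control.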
# Rab9 promoter act – activators of Rab9 promoter; Potency, µM (highest dose often 9.22 µM), for inactives: top-dose activation, negative = inhibition, most hits filed as activators; 320,000 compounds, 2.8% hits; Huh7 Rab9 promoter-luciferase reporter, luminescence, 24 h; also: % of control where 0% means no effect; nearly all actives have a fitted effect of over 60% in size
#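 Quantitative HTS format; Huh7 Rab9-luciferase reporter cells (1500/well) receive compound 2 h post-plating, incubate 24 h at 37 °C, then get luciferase reagent for 10 min before luminescence reading.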
# ELG1 repair inh – ELG1-dependent DNA repair inhibition; Potency, µM (series often up to 46.1 µM), for the others: at the top dose activity change, negative = inhibition, most hits filed as inhibitors; AID 504467; 330,000 compounds, 2.3% hits; HEK293T ELG1-luciferase reporter, luminescence, 16 h; DNA damage induced by 5-fluorouridine; also: % is scaled to controls: 0 for no effect and ±100 for the full control effect; nearly all actives have a fitted effect of over 55% in size
#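 DMSO vehicle served as the neutral condition. Each well held 2,000 cells given 5-fluorouridine plus compound; after 16 hr at 37 °C/5% CO2, ONE-Glo was added and luciferase measured 30 min later.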
# ELG1 genotoxic – inducers of genotoxicity in HEK293T ELG1-luciferase cells | AID 504466 | 330,000 compounds, 1.3% hits | Potency, µM (series often up to 46 µM), for the others: at the highest dose activity change, positive = activation, actives largely listed as activators | HEK293T ELG1-luciferase reporter, luminescence, 16 h; also: % of control where 0% means no effect; nearly all actives have a fitted effect of over 60% in size
#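 Reporter readout depends on ELG1 protein level, which increases with genetic stress. After 16 hr compound exposure at 37 °C, luciferase activity was quantified using ONE-Glo.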
# ELG1 FLuc counter – luciferase inhibition in cell-free luciferin readout for ELG1 hits. AID 624247. cell-free firefly luciferase luminescence counter-screen, ViewLux. Potency, µM (titrated, usually from 46.1 µM), for the others: at the highest dose activity change, negative = inhibition, hits mostly inhibitors. 350 compounds, 3% hits. shares compounds with ELG1 repair inh; also: % is scaled to controls: 0 for no effect and ±100 for the full control effect
# ELG1-Luc inh – inhibits ELG1-dependent DNA repair in HEK293T cells, confirmed | 670 compounds, 68% hits | Potency, µM (titrated, usually from 46.1 µM), without a hit: at the highest dose activity change, negative = inhibition, most hits filed as inhibitors | HEK293T ELG1-luciferase levels, luminescence; cells co-treated with 5-fluorouridine | shares compounds with ELG1 repair inh; also: % is scaled to controls: 0 for no effect and ±100 for the full control effect; nearly all actives have a fitted effect of over 55% in size
# Target sequence (Q96QE3 whole entry, looked up): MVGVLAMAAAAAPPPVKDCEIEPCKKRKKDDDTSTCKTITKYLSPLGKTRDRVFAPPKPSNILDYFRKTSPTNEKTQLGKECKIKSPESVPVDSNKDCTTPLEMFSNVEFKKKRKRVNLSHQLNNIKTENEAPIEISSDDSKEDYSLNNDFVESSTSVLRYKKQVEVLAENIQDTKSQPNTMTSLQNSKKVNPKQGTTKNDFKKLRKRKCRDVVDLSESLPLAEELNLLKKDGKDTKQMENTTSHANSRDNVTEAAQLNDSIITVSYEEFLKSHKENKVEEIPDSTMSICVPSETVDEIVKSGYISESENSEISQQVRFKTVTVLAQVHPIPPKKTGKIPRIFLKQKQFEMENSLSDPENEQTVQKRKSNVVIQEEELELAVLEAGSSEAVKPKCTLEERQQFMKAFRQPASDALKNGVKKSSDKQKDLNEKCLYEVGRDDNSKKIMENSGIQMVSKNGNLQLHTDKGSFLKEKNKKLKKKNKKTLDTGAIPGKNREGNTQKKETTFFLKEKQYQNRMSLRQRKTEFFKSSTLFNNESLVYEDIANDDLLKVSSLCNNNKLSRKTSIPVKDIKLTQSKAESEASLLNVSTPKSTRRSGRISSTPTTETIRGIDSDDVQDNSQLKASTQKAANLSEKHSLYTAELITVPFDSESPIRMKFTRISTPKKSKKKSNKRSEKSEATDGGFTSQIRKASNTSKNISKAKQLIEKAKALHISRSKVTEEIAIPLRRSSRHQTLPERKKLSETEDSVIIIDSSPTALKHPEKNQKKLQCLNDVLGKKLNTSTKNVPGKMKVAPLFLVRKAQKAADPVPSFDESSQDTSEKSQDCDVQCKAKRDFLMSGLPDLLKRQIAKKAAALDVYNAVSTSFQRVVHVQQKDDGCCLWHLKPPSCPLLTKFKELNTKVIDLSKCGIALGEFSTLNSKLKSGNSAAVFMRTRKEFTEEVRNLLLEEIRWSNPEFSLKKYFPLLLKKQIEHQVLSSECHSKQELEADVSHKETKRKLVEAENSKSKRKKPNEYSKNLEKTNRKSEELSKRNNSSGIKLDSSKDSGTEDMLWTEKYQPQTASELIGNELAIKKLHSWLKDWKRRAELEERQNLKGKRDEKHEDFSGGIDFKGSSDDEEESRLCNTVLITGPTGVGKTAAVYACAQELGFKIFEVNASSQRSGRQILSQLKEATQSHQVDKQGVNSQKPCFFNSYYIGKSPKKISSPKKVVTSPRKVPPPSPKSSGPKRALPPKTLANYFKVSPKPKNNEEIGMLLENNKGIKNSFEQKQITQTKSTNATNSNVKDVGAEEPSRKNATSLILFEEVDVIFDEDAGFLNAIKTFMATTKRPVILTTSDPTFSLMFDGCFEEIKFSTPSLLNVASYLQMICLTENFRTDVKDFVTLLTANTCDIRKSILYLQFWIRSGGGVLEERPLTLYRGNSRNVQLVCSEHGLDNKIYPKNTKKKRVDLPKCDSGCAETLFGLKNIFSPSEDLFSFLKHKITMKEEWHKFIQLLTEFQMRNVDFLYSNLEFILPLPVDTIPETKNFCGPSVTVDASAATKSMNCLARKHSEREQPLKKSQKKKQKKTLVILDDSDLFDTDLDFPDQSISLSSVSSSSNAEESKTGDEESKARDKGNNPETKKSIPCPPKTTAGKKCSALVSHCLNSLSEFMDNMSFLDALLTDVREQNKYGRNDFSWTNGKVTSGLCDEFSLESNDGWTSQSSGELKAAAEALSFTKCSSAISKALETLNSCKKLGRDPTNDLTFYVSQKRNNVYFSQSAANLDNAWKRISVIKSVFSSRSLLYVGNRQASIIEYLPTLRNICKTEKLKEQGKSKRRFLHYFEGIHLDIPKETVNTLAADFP
# ELG1-Luc MMS – MMS-stimulated human ELG1 repair inhibition, confirmed; shares compounds with ELG1 repair inh; HEK293T luciferase-tagged ELG1 level, MMS stimulated; Potency, µM (titrated, usually from 46.1 µM), without a hit: at the top dose activity change, negative = inhibition, actives largely listed as inhibitors; 670 compounds, 53% hits; also: % is scaled to controls: 0 for no effect and ±100 for the full control effect; nearly all actives have a fitted effect of over 60% in size
# ELG1 5-FU – confirmation of ELG1 repair inhibitors: viability with 5FU; Potency, µM (series often up to 46.1 µM), for the others: at the top dose activity change, negative = viability loss, hits mostly cytotoxic; 670 tested, under 10 active; shares compounds with ELG1 repair inh; cell viability with 5-FU, ELG1-dependent repair; AID 624250;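 also: ELG1-luc HEK293T cells cotreated with 5-fluorouridine at 10 µM final; viability measured 16 h after compound addition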
# ELG1 MMS cell – confirmation of ELG1 repair inhibitors: viability with MMS; Potency, µM (series often up to 46.1 µM), inactives show at the top dose activity change, negative = viability loss, usual class: cytotoxic; 670 compounds, 33% hits; shares compounds with ELG1 repair inh; Cell viability with MMS, ELG1-dependent DNA repair;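 also: ELG1-luc HEK293T cells co-treated with 10 µM MMS; viability read 16 h after compound addition; % is scaled to controls: 0 for no effect and ±100 for the full control effect; nearly all actives have a fitted effect of over 60% in size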
# Cell viab unstim – unstimulated viability counter-screen for ELG1 repair hits; shares compounds with ELG1 repair inh; cell viability counter-screen, unstimulated, luminescence; Potency, µM (top dose mostly 45.9 µM), inactives show top-dose activity change, negative = loss of viability, usual class: cytotoxic; 900 compounds, 8% hits; AID 624252;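 also: compound exposure lasted 16 hours before reading; % is scaled to controls: 0 for no effect and ±100 for the full control effect; nearly all actives have a fitted effect of over 55% in size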
# FLuc enzyme – inhibits purified firefly luciferase, counter-screen for ELG1 hits; Potency, µM (doses to about 57.5 µM), for inactives: at the top dose activity, negative = inhibition, actives largely listed as inhibitors; shares compounds with ELG1 repair inh; purified firefly luciferase, luminescence counter-screen; AID 624253; 350 compounds, 10% hits; also: % is scaled to controls: 0 for no effect and ±100 for the full control effect
# Numbers without * were called inactive; ? = inconclusive; . = no result given. Only some compounds are listed: those with a hit (about 9.4% of all), similar ones and a draw of the others. Calls follow the shape of the dose curve; as a rule, active = well fitted curve in the direction sought with a large enough effect; inconclusive = small, poorly fitted or top-dose-only effect, or another doubt; inactive = no such curve, though single readings can be large; an effect the other way counts as inactive or inconclusive. Potency is read from the fitted curve at half-maximal effect.
SMILES,NPC1 prom act,FLuc modulator,SMN2 splice up,Rab9 promoter act,ELG1 repair inh,ELG1 genotoxic,ELG1-Luc inh,ELG1-Luc MMS,ELG1 5-FU,ELG1 MMS cell,Cell viab unstim,others
COc1ccc(CCN2C(=O)C3C4C=CC(C5CC45)C3C2=O)cc1OC (centres undefined),-1%,7%,.,-2%,-2%,-3%,.,.,.,.,.,
COc1ccc(Nc2nc(-c3ccncc3)nc3ccccc23)cc1,-5%,-5%,.,-2%,2.9µM*,-1%,5µM*,?,?,-12%,?,ELG1 FLuc counter=4%;FLuc enzyme=-7%
Cc1csc2ncnc(NCCc3ccccn3)c12,-26%,-15%,-64%,-31%,1.5µM*,-1%,?,1.6µM*,-3%,2.2µM*,?,
O=C(OCc1ccco1)c1ccc2c(c1)N(Cc1cccc(F)c1)C(=O)c1ccccc1S2,.,0%,.,.,.,.,.,.,.,.,.,
Cn1nnc2c(NCCc3ccccc3)ncnc21,.,0%,.,.,.,.,.,.,.,.,.,
CS(=O)(=O)N1CCC2(CCN(c3ccccn3)CC2)CC1,.,.,10%,.,.,.,.,.,.,.,.,
Cc1ccccc1NC(=O)CSc1nc2ccccc2o1,?,3%,7%,?,?,4.1µM*,.,.,.,.,?,ELG1 FLuc counter=64%;FLuc enzyme=-6%
Cc1ccc(S(=O)(=O)Nc2ccc(NC(=O)/C=C/C(=O)O)cc2)cc1,-3%,-2%,6%,-6%,10%,-1%,.,.,.,.,.,
COc1ccc(-c2cc(C(F)F)n3ncc(C(=O)Nc4ccc(C(=O)N5CCOCC5)cc4)c3n2)cc1,-11%,2%,-2%,-13%,2.6µM*,-11%,2.8µM*,-28%,?,6%,?,
COCCNC(=O)c1c(C)oc2nc(C)nc(N3CCOCC3)c12,.,0%,.,.,.,.,.,.,.,.,.,
COc1ccc(NC(=O)C2CCN(c3ncnc4c3nc3n4CCCCC3)CC2)cc1Cl,-4%,-3%,.,-5%,1.8µM*,-1%,3.2µM*,?,?,?,?,ELG1 FLuc counter=7%;FLuc enzyme=-4%
CC(C)(C)OC(=O)NCc1ccc(NC(=O)c2nc[nH]c2C(=O)NCCCCNC(=O)c2[nH]cnc2C(=O)Nc2ccc(CNC(=O)OC(C)(C)C)cc2)cc1,.,.,.,.,0.92µM*,12%,1.1µM*,1.3µM*,-8%,?,?,ELG1 FLuc counter=?;FLuc enzyme=1%
CCOc1ccccc1CNc1ncnc2c1nc1n2CCCC1,.,-7%,.,.,.,.,.,.,.,.,.,
O=C(NNc1ccnc2cc(Cl)ccc12)C1CCCCC1,-39%,0%,-71%,-31%,0.52µM*,-8%,-9%,0.89µM*,-5%,0.71µM*,?,ELG1 FLuc counter=-17%;FLuc enzyme=-8%
CS(=O)(=O)N1CCCc2cc(C(=O)Nc3cccc(C(F)(F)F)c3)ccc21,.,-19%,-56%,.,.,.,.,.,.,.,.,
Cc1nnc(C)c2c(C)n(-c3ccc4ncccc4c3)c(C)c12,-1%,-12%,-5%,-4%,-6%,-1%,.,.,.,.,.,
COc1cccc2oc(-c3ccccc3)cc(=O)c12,.,.,.,.,.,.,.,.,.,.,?,
O=C(Nc1cccc(NC(=O)c2cccc([N+](=O)[O-])c2)n1)c1cccc([N+](=O)[O-])c1,-2%,-13%,.,0%,2.1µM*,?,?,6%,-4%,?,?,
COc1cccc(/C=N/NC(=O)CC(C)O)c1OC/C=C/c1ccccc1 (centres undefined),-1%,-5%,.,-3%,-24%,-9%,.,.,.,.,.,
O=C(Cn1cnc2ccccc21)Nc1ccc(SC(F)F)cc1,-28%,?,-69%,-23%,2.1µM*,3%,-1%,1.6µM*,-4%,1.8µM*,?,
COc1ccc(N(Cc2cc3cccc(C)c3[nH]c2=O)C(=O)c2cccc(Cl)c2)cc1,.,-13%,-2%,.,.,.,.,.,.,.,.,
CCOC(=O)c1ccc(CN(Cc2ccc(F)cc2)S(=O)(=O)c2ccc(F)cc2)cc1,.,-8%,.,.,.,.,.,.,.,.,.,
COCCN(CC(=O)NC1CCCCC1)C(=O)/C=C/C(=O)c1ccc(OC)cc1O,-2%,-5%,.,-1%,16%,0%,.,.,.,.,.,
O=C(NNC(=O)c1cc(-c2ccccc2)nc2ccccc12)Nc1cccc(Cl)c1,-2%,?,-16%,0%,?,-21%,.,.,.,.,.,
CCOC(=O)CSc1nc2cc3c(cc2cc1C)OCO3,-6%,2%,.,-2%,4%,0%,.,.,.,.,.,
Cc1oc2ccc(O)c(CN(C)Cc3ccccc3)c2c1C(=O)Nc1cccc(Cl)c1C,.,-9%,-11%,.,.,.,.,.,.,.,.,

# Screening data: PubChem BioAssay, National Center for Advancing Translational Sciences (NCATS)
